# JMJD2A Tudor inh: qHTS Assay for Inhibitors of JMJD2A-Tudor Domain; AlphaScreen JMJD2A-Tudor / H3K4me3 peptide binding; Potency, µM (series often up to 114 µM), for the others: at the top dose activity change, negative = inhibition, most hits filed as inhibitors; 4.4% of 390,000 active; AID 504339, 2011; also: % is scaled to controls: 0 for no effect and ±100 for the full control effect; nearly all actives have a fitted effect of over 50% in size
# G9a inh: qHTS Assay for Inhibitors of Histone Lysine Methyltransferase G9a | Potency, µM (highest dose often 102 µM), for inactives: top-dose activity, negative = inhibition, most hits filed as inhibitors | AID 504332, 2011 | G9a H3K9 monomethylation, AlphaScreen, 2 h | 8.8% of 350,000 active | Histone-lysine N-methyltransferase EHMT2 (Homo sapiens), Q96KQ7; also: % is scaled to controls: 0 for no effect and ±100 for the full control effect; nearly all actives have a fitted effect of over 75% in size
# Target sequence (Q96KQ7 913-1193 limits assumed): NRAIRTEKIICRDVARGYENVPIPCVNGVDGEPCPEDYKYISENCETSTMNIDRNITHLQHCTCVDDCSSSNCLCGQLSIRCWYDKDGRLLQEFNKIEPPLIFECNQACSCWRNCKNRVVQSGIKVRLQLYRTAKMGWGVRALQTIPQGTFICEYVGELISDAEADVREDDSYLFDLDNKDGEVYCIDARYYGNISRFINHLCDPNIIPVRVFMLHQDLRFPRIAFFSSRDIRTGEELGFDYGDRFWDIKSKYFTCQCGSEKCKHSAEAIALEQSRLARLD
#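 Chemiluminescent proximity detection of H3K9 monomethylation, read after 10 min bead incubation in the dark. Reaction: 20 nM G9a, 500 nM biotin-H3K9 peptide, 20 uM SAM cofactor, 2 h, room temperature, following 15 min enzyme-compound preincubation.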
# BAZ2B block: qHTS Assay for Inhibitors of BAZ2B; AlphaScreen BAZ2B-H3K14Ac peptide displacement; Potency, µM (doses to about 114 µM), without a hit: at the highest dose activity change, negative = inhibition, hits mostly inhibitors; 4.4% of 360,000 active; also: % is scaled to controls: 0 for no effect and ±100 for the full control effect; nearly all actives have a fitted effect of over 60% in size
#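 Complex of BAZ2B and biotin-H3K14Ac (50 nM apiece) forms over 30 min at RT, then faces library compounds up to 110 uM for another 30 min; AlphaScreen beads added, 20 min dark incubation, luminescence read.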
# Sfp inh: qHTS Assay for Inhibitors of Bacillus subtilis Sfp phosphopantetheinyl transferase (PPTase) | 4'-phosphopantetheinyl transferase ffp (Bacillus subtilis), Q9F4F7 | Potency, µM, for inactives: largest response in the series, negative = inhibition, usual class: inhibitors | Biochemical Sfp PPTase activity, qHTS | 3.5% of 310,000 active;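 also: the enzyme is Sfp with the accession as filed and its product quenches rhodamine fluorescence; 0% = enzyme reaction without inhibitor and -100% = no enzyme wells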
#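 Reaction rates are the 30-min fluorescence difference (ex 525, em 598 nm) in wells containing 15 nM Sfp, 5 uM rhodamine-CoA and 12.5 uM BHQ-2-YbbR at pH 7.6 with 10 mM MgCl2.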
# HP1b chromo inh: HTS for Inhibitors of HP1-beta Chromodomain Interactions with Methylated Histone Tails; 0.56% of 390,000 active; AlphaScreen HP1-beta / biotin-H3K9me3 peptide binding; Chromobox protein homolog 1 (Homo sapiens), P83916; Potency, µM (series often up to 114 µM), for the others: at the top dose activity change, negative = inhibition, hits mostly inhibitors; also: nearly all actives have a fitted effect of over 70% in size
# Target sequence (P83916 whole entry, looked up): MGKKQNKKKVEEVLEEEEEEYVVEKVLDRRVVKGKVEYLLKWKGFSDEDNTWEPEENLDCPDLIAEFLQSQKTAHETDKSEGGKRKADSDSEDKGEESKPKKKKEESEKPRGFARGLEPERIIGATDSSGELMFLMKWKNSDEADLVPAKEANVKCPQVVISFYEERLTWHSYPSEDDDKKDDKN
#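 AlphaScreen: HP1-beta (50 nM) preformed 30 min with biotin-H3(1-18)K9me3 peptide (50 nM) in PBS pH 7.4, 0.01% Tween-20. Compound added for 30 min at RT, then streptavidin donor/nickel chelate acceptor beads (10 ug/mL) for 30 min.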
# * marks the source's active call; other numbers are inactive results; u = inconclusive; x = not tested or not shown; ! = a repeat was not active; [ ] = another dose, or the depositor's remark. Only some compounds are listed: those with a hit (about 12% of all), similar ones and a draw of the others. Calls follow the shape of the dose curve; as a rule, active = well fitted curve in the direction sought with a large enough effect; inconclusive = small, poorly fitted or top-dose-only effect, or another doubt; inactive = no such curve, though single readings can be large; an effect the other way counts as inactive or inconclusive. Potency is read from the fitted curve at half-maximal effect.
SMILES,JMJD2A Tudor inh,G9a inh,BAZ2B block,Sfp inh,HP1b chromo inh
CC1=C(C(=O)OCCOC(C)C)C(c2cc3c(cc2Br)OCO3)CC(=O)N1 (stereo not drawn),-17%,2%[59 µM],-3%,19%,14%
Cc1cc(-c2n[nH]c(=S)n2/N=C/c2ccccc2[N+](=O)[O-])n[nH]1,3.5µM*,0.4µM*,u,u,u
COc1cc(NC(=O)COc2cc(O)c3c(c2)OC(C)(C)CC3=O)cc(OC)c1OC,-27%,2%[12.7 µM],-34%,18%,22%
Cn1ccnc1/C(=N\NC(=O)c1ccccc1)c1cccc([N+](=O)[O-])c1,-23%,40µM*,-14%,3%,3%
Cc1nc2oc(C(=O)c3ccc(Br)cc3)c(N)c2c2c1COC(C)(C)C2,3%,25µM*,3%,-7%,30%
Cc1ccc(-c2cc(C(=O)O)c3ccccc3n2)c(C)c1,14%,u,-1%,13%,41%
COc1cc2c(cc1OC)CN(c1nc(CN3CCOCC3)nc3sc4c(c13)CCCC4)CC2,50µM*,45µM*,45µM*,-28%,u
[O-]/C(=C(\C(=S)NCc1ccccc1)[n+]1ccccc1)c1ccc(Cl)s1,u,25µM*,u,-36%,u
CCCc1cc(=O)[nH]c(SCc2cccnc2)n1,-5%,36%[59 µM],32%,12%,33%
CC(=O)Nc1ccc(/C(C)=N/NC(=O)c2ccc(F)cc2)cc1,89µM*,8%,3%,4%,-7%
CCCC1CC(C)(C(=O)CSc2n[nH]c(-c3ccccc3)n2)OC1=O (stereo not drawn),35µM*,32µM*,u,79µM*,-10%
COc1ccccc1C1c2[nH]c3ccccc3c2CCN1Cc1cnc(C)s1 (stereo not drawn),-1%[11.4 µM],-12%,-10%,8%,21%
CC(=O)Nc1ccc(S(=O)(=O)NNC(=O)c2ccc([N+](=O)[O-])cc2)cc1,-13%,-22%,-16%,-6%,3%
COc1cc(SC)ccc1C(=O)NCC1CCCO1 (stereo not drawn),3%,-5%,7%,-10%,8%
O=C(O)CSCc1cn2cc(Cl)ccc2n1,u,50µM*,-24%,-10%,-1%
COc1ccc(NC(=O)CCNC(=O)c2ccc([N+](=O)[O-])cc2)cc1S(=O)(=O)N1CCOCC1,-10%,u,11%,x,28%
CCOc1ccc2c(c1)n(CO)c(=S)n2CO,79µM*,2.2µM*,0%,1%,6%
CC(Oc1ccc2c3c(c(=O)oc2c1)CCCC3)C(=O)NCc1cccnc1 (stereo not drawn),5%,-3%,-9%,5%,30%
CN1CCN(C2Cc3ccccc3Sc3ccc(Cl)cc32)CC1 (stereo not drawn),79µM*,u,-37%,-23%,-25%
COc1ccc(/C=C2\SC(=O)NC2=S)cc1OC,79µM*,6.3µM*,40µM*,25µM*,u
COc1ccc(S(=O)(=O)Nc2c(C(=O)O)[nH]c3ccc(OC)cc23)cc1,20µM*,7.9µM*,u,-30%,-30%
COc1ccc(CNc2ccccn2)c(O)c1,0%,x,-8%,19%,41%
Cc1ccc(NC(=O)COC(=O)C(NS(=O)(=O)c2ccc(Cl)cc2)C(C)O)cc1 (stereo not drawn),-11%,26%[59 µM],6%,9%,9%
CN(C)c1ccc(NC(=O)CN2C(=O)c3ccccc3Sc3ccc(C(=O)N4CCCC4)cc32)cc1,u,4.5µM*,u,x,-16%
CCCNS(=O)(=O)c1ccc2nc(NC(=O)c3ccc(F)cc3)sc2c1,50µM*,1.4µM*,4%,x,u
SMILES,JMJD2A Tudor inh,G9a inh,BAZ2B block,Sfp inh,HP1b chromo inh
CN(C)c1ccc(C(=S)N2CCN(S(=O)(=O)c3ccccc3)CC2)cc1,5%,13µM*,u,-6%,20%
COCCn1nnnc1C(c1cc2cc(C)cc(C)c2[nH]c1=O)N1CCN(c2ccccc2F)CC1 (stereo not drawn),-24%,3.2µM*,-4%,13µM*,10%
CCSc1nnc(NC(=O)c2nc(S(=O)(=O)Cc3ccc(F)cc3)ncc2Cl)s1,2.8µM*,x,u,-12%,10%[57 µM]
Cc1cc(C)c2c(c1)C1C=CCC1C(C(=O)O)N2 (stereo not drawn),20µM*,x,x,x,20µM*
Cc1c(NC(=S)N/C(=N/S(=O)(=O)c2ccccc2)c2ccccc2)c(=O)n(-c2ccccc2)n1C,-18%,u,-3%,-10%,1%
Cc1ccc(S(=O)(=O)CC(=O)Nc2nc3ccccc3s2)cc1,-6%,-12%,-2%,10%,12%
Cc1ccc(NC(=S)NNC(=O)c2ccc(N3CCOCC3)c([N+](=O)[O-])c2)cc1C,u,u,u,5%,-24%
Nc1cc(C(=O)N/N=C/c2cccc([N+](=O)[O-])c2)n[nH]c1=O,u,u,56µM*,-8%,81%
O=CNC1c2ccccc2CCc2ccccc21,-16%,x,x,x,35%
CCOc1ccc(Nc2nc(N)c([N+](=O)[O-])c(N3CCN(CC)CC3)n2)cc1,u,-11%[2.33 µM],50µM*,1%,u
O=C(NCC(=O)N(Cc1ccccc1)C(C(=O)NC1CCCC1)c1ccco1)c1ccco1 (stereo not drawn),-12%,11%[59 µM],-23%,18%,9%
C/C(=N\NC(=O)c1ccccc1O)C1C(=O)c2ccccc2C1=O,8%,17%[12.7 µM],u,15%,23%
Cc1cccc(NC(=S)c2nc3ccccc3s2)c1,50µM*,x,8.9µM*,2%,28µM*
C=C(C)C(=O)OCCOCC,x,x,x,-9%,x
O=C(C1CC(=O)N(c2ccc(Cl)cc2)C1)N1CCCCCC1 (stereo not drawn),-4%,u,-27%,-2%,-6%
Cc1ccc(S(=O)(=O)N/N=C/c2cccn2-c2ccc(Cl)cc2)cc1,56µM*,110%[59 µM],-2%,-9%,u
O=C(CSc1ncnc2c1cnn2-c1ccccc1)NC1CCCC1,-6%,6%,-1%,x,19%
Cc1cc(C)n(-c2ccc(F)cc2CN2CCN(C3CCCC3)C(CCO)C2)n1 (stereo not drawn),-18%,0%,-17%,5%,8%[57 µM]
COc1ccc(NC(=O)CSc2nnnn2C2CC3C=CC2C3)cc1 (stereo not drawn),-12%,u,-18%,6%,21%
CC(C)C1CC(CCNCc2ccc3c(c2)OCO3)(c2ccccc2)CCO1 (stereo not drawn),-22%,-5%,-5%,8%,24%
CCc1nnc(N/N=C/c2c(C)[nH]c3ccccc23)n1N,-31%,18µM*,45µM*,8.9µM*,24%
COc1ccc(OC)c(NC(=O)c2c(NCc3ccc(N(C)C)cc3)sc3c2CCCC3)c1,11µM*,13µM*,11µM*,x,-25%
CCN1CCN(C2=C(NS(=O)(=O)c3ccc(Br)cc3)C(=O)c3ccccc3C2=O)CC1,u,45µM*,45µM*,-13%,-17%

# Screens: PubChem, National Center for Advancing Translational Sciences (NCATS)
